This note sets out measurements from PubChem BioAssay AID1259376 (The Scripps Research Institute Molecular Screening Center, 2018).

As usually defined, the inhibition is the drop in the measured response relative to a control, in per cent.

Screen size: about 4,700 compounds; about 360 (7.7%) were called active. A selection follows. A number with no mark means an inactive call.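 Rule for the calls: active = inhibition above a cutoff derived from the DMSO control wells (cut at about 30% in these data); inactive = the rest.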

A short description of the assay: AlphaScreen optical interference compounds, counter-screen for MITF inhibitor project, biochemical, triplicate (AID 1259376). As to conditions: LysRS AlphaScreen counterscreen, signal interference, at 2.6 µM, active compounds read high. (In general: Alpha assays give light when donor and acceptor beads are brought close together.)
Take `Cc1cc(NC(=O)/C=C/C(=O)N(CC(=O)NC2CCCC2)c2ccc(F)cc2)no1`: the inhibition is 10.1%.

Turning to `Cc1cc(C(C)(C)C)ccc1OCCN1CCNCC1`, the inhibition was -9.28%.

In the case of `CCCS(=O)(=O)N1CCN(C(C)C)CC1`, the inhibition is 9.53%.

Turning to `COCc1nc2ccccc2n1CCc1noc(-c2ccco2)n1`, the inhibition was -8.54%.

In the case of `CCN1CCN(CC(O)COc2cccc(C(=O)OC)c2)CC1` (centres undefined), the inhibition was -1.14%.

Regarding `CCN(C(=O)Cc1nc(N)n[nH]1)C1(C(=O)Nc2ccc(C)cc2)CCCCC1`, the inhibition is 101% (active).

Consider `O=[N+]([O-])c1ccccc1CN1CCN(Cc2ccccc2C(F)(F)F)CC1`, for which the inhibition is 9.98%.

On to `COc1cc(OC)c(OC)cc1CN1CCN(Cc2ccc(F)cc2)CC1`, for which the inhibition was -4.28%.

Turning to `CCN(CCN(C)C)Cc1c(Cl)cccc1Cl`, the inhibition is -9.64%.

Take `CC(C)(C)n1nnnc1C(c1ccc2ncccc2c1)N1CCSCC1` (centres undefined): the inhibition is 30.7% (active).

As to `O=S(=O)(c1ccc(Br)cc1Cl)N1CCN(CCc2ccncc2)CC1`, the inhibition was 16.2%.

On to `c1ccc(-n2cc(CN3CCOCC3)c(-c3ccc4c(c3)OCCO4)n2)cc1`, for which the inhibition is 10%.

For `O=C(NN1C(=O)c2ccccc2C1=O)c1cccc(F)c1`, the inhibition was -4.68%.

Take `Cc1ccc(C)c(OCCN2CCOCC2)c1C`: the inhibition is 17.5%.

Take `CC(C)c1ccc(C2/C(=C(/O)c3ccccc3)C(=O)C(=O)N2CCN(C)C)cc1` (centres undefined): the inhibition is 15.2%.

With `CS(=O)(=O)N1CCN(Cc2cccc(Cl)c2)CC1`, the inhibition was -4.82%.

Consider `c1ccc(CCCCNc2nccc(Nc3ccncn3)n2)cc1`, for which the inhibition is 9.16%.

As to `COc1ccc2c(c1)CC(C(=O)Nc1ccc(-c3cn[nH]c3)cc1OCc1ccccc1)CO2` (centres undefined), the inhibition was 22.5%.

Regarding `CCOc1ccc(CN2CCN(C(=O)c3cccc(Cl)c3)CC2)cc1`, the inhibition was 0.05%.

`COc1ccc(CN2CCN(C3CCC(C)CC3)CC2)c(OC)c1OC` (centres undefined): the inhibition is -12.1%.

For `O=C(Nc1ccc(-c2ccncc2)c(C(F)(F)F)c1)C1COc2ccccc2O1` (centres undefined), the inhibition was 5.92%.

Take `COc1cccc(OC)c1C(=O)N1CCN(Cc2ccccc2F)CC1`: the inhibition is 20.4%.

With `Nc1ccc(S(=O)(=O)O)c2cc(S(=O)(=O)O)cc(O)c12`, the inhibition was 38.9% (active).

On to `Cn1c(=NC(=O)COc2ccccc2)sc2cc(S(C)(=O)=O)ccc21`, for which the inhibition is 12.4%.

Regarding `Brc1cccc(CN2CCN(Cc3cccnc3)CC2)c1`, the inhibition was -5.02%.

`CN(C)CC(C)(C)CNCc1nnc(-c2ccccc2)o1`: the inhibition was -0.68%.

Regarding `CC(c1ccccn1)N(CCN(C)C)C(=S)Nc1ccccc1F` (centres undefined), the inhibition is 100% (active).

For the compound `C=CCc1cc(C)ccc1OCCCn1ccnc1`, the inhibition is 7.18%.

Consider `CC(=O)N1CCN(CC(=O)Nc2ccc(C)c(F)c2)CC1`, for which the inhibition was 5.18%.

In the case of `CC(C)CO/N=C1\C[C@@H](O)[C@@H](O)[C@@H]2[C@@H]3C(=O)N([C@@H](C)c4ccccc4)C(=O)[C@@H]3CC[C@@H]12`, the inhibition was -1.34%.

For `COc1ccc(OC)c(CN2CCN(Cc3ccccc3OC)CC2)c1`, the inhibition was 18.2%.

Turning to `COc1ccc(CN2CCN(Cc3ccccc3C)CC2)c(OC)c1OC`, the inhibition is -1.44%.

On to `CCCCCCOC(=O)c1cc(C(=O)OCCCCCC)c(C)nc1C`, for which the inhibition is -5.97%.

As for `CN(CCc1ccccn1)Cc1cccnc1`, the inhibition is 22.1%.

In the case of `CN(C)c1cccc(Nc2ccc(-c3cccc(C=O)c3)cn2)c1`, the inhibition was 73.1% (active).

For `c1ccc(-c2ccccc2OCCNCCN2CCOCC2)cc1`, the inhibition is 24.1%.

As for `O=C(O)CCCCC1SCC2NC(=O)NC21O` (centres undefined), the inhibition is 98.9% (active).

Turning to `CCCCCOc1ccc(OC(=O)c2ccc(-c3ccc(CCC)cn3)cc2)cc1`, the inhibition is 9.51%.

For `Cc1nc(NC(=O)c2cc(Br)ccc2Cl)sc1C`, the inhibition was 12.2%.

Take `COC(=O)C(C)CN1CCN(Cc2ccc3c(c2)OCO3)CC1` (centres undefined): the inhibition was 13.8%.

Turning to `CN(CCc1ccccn1)CC(=O)N1CCc2ccccc21`, the inhibition is -7.9%.

For `COc1cc2nc(-c3cccc(C(C)=O)c3)nc(N)c2cc1OC`, the inhibition is 13.2%.

For `COc1ccc(CN2CCN(Cc3cccnc3)CC2)cc1OCc1ccccc1`, the inhibition was 10.3%.

Consider `Fc1cccc(CN2CCN(C3CCC(c4ccccc4)CC3)CC2)c1` (centres undefined), for which the inhibition is 21.8%.

In the case of `Cc1ccc(C(C)C)c(OCCN2CCNCC2)c1`, the inhibition was -3.79%.

For the compound `COc1ccc(C2C(C(C)=O)=C(C)N=C3SCC(=O)N32)c(OC)c1` (centres undefined), the inhibition is -6.53%.

In the case of `COc1ccc(-c2nc(Nc3cc(OC)c(OC)c(OC)c3)c3[nH]cnc3n2)cc1`, the inhibition is 16.5%.

On to `COc1cc(CN2CCN(Cc3ccccc3Cl)CC2)cc(OC)c1OC`, for which the inhibition is 13%.

`O=C(c1ccccc1)N1CCN(C2CCCC2)CC1`: the inhibition was -2.61%.
